Compounds with a hit are over-represented: about 11% of the library has one in this group of screens.
PNC assembly inh: blocks assembly of the perinucleolar compartment. PC3M PTB-GFP, PNC prevalence imaging, 16 h; active compounds read low. activity change (PNC), negative = inhibition, % at 10 µM. 3.1% of 140,000 active. AID 2417;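 active = readout at or below -70, meaning at least 70% loss of cells showing the perinucleolar compartment, a nuclear body marking cancer cells; inconclusive = readout between -30 and a set limit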;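 note: plate controls were DMSO wells for no effect and camptothecin positive control wells for full effect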
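Read-out is percentage of cells bearing a perinucleolar compartment, from automated 20x imaging of fixed, Hoechst-stained PC3M PTB-GFP cells. Cells were seeded 4 h, then exposed 16 h to compound (23 nl of library stock) in duplicate plates.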
ALDH1A1 inh: blocks purified human ALDH1A1 activity. Purified ALDH1A1, NADH fluorescence, propionaldehyde substrate. P00352. Potency, µM (series often up to 75.3 µM), without a hit: at the highest dose activity, negative = inhibition, usual class: inhibitors. 7.3% of 220,000 active. AID 1030;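 note: potency is the fitted concentration of half-maximal effect; plate controls were no enzyme wells and a reference inhibitor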
HPGD block: HPGD (human) dehydrogenase inhibition | P15428 | purified HPGD, NADH fluorescence kinetic, PGE2 substrate | Potency, µM, without a hit: at the top dose activity change, negative = inhibition, most hits filed as inhibitors | 4.3% of 150,000 active | AID 894; note: potency is the fitted concentration of half-maximal effect
Target sequence (P15428 whole entry, looked up): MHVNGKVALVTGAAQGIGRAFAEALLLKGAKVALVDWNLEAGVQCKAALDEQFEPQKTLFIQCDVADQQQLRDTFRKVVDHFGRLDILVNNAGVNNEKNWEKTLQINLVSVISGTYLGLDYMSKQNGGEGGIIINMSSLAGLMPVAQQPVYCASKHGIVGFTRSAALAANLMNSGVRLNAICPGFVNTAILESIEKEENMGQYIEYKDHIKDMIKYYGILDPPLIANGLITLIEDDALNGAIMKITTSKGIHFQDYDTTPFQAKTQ
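20 nM HPGD preincubated 15 min at room temperature with compound in 50 mM Tris-HCl pH 8, 0.01% Tween 20. Started with 1 mM NAD+ and 30 uM prostaglandin E2; NADH fluorescence (360/450 nm) read 5 times over 30-s intervals, last minus first.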
* = called active by the depositor; u = inconclusive; x = no result shown; [ ] = another dose, or the depositor's remark. Unless noted, calls come from the whole dose curve; as a rule, active = well fitted inhibition curve with a large enough effect (not every such curve was filed as active); inconclusive = small, poorly fitted or top-dose-only effect, or another doubt; inactive = no such curve, though single readings can be large or run the other way. Unless noted, % is set by controls: 0 for no effect and ±100 for the full control effect.

SMILES | PNC assembly inh | ALDH1A1 inh | HPGD block
CC1=C(C(=O)OC2CCCCC2)C(c2ccco2)C2=C(CC(C)(C)CC2=O)N1 (stereo unspecified) | u | u | -21%
CN[C@@H]1[C@H](O[C@@H]2O[C@H](CO)[C@@H](N)[C@H](O)[C@@H]2O)O[C@H]2C[C@@H](N)[C@@H](O[C@H]3[C@@H](O)[C@H](O)[C@H](N)C[C@@H]3N)O[C@H]2[C@H]1O | x | -3%[20.9 µM] | 1%
CCN1CCN(C(=S)c2ccc(OCC(=O)N3CCOCC3)cc2)CC1 | 7 | -3% | 2%
Cc1ccccc1-c1cccc([C@@H]2C[C@H]3CN(Cc4cccnc4)C(=O)[C@]34CCCN24)c1 | x | 4% | x
CN(C)/C=C/C(=O)c1ccc(Cl)cc1 | -12 | -6% | 18µM*
O=c1oc(-c2ccc([N+](=O)[O-])cc2)nc2ccc(O)cc12 | x | -4% | x
COc1ccc(NC(=S)N2CCN(c3ccccn3)CC2)cc1OC | -115* | 25µM* | x
COc1ccc(-c2ccc(C(c3c(C)[nH][nH]c3=O)c3c(C)[nH][nH]c3=O)o2)c([N+](=O)[O-])c1 | x | 10µM* | x
CCOC(=O)CCN1C(=O)[C@H]2[C@H]3[C@H](O)[C@H](O)C/C(=N/OC/C=C(\C)CCC=C(C)C)[C@@H]3CC[C@@H]2C1=O | x | 7%[13.5 µM] | x
CCc1ccc(CCC(=O)O)nc1 | x | 4%[13.5 µM] | -1%
CC(C(=O)Nc1ccccc1-c1ccccc1)N1CCN(S(=O)(=O)c2ccccc2)CC1 (stereo unspecified) | u | u | -10%
CCN(CC)S(=O)(=O)c1ccc2nnn(O)c2c1 | x | 16% | x
COc1cc(/C=C(\NC(C)=O)C(=O)Nc2ccccc2C)ccc1OC(C)=O | 22 | 28µM* | 0%
Cc1c(C(N)=O)cc([N+](=O)[O-])cc1[N+](=O)[O-] | x | -1% | 0%
CC1CCC(NC(=O)Nc2cccs2)CC1 (stereo unspecified) | 39 | u | u
Cc1cc(C)cc(N(C(C)C(=O)NCc2ccc3c(c2)OCO3)S(C)(=O)=O)c1 (stereo unspecified) | x | 10% | x
Cc1cc(NC(=O)C23CC4CC(C2)CC(n2cnc([N+](=O)[O-])n2)(C4)C3)no1 | x | 1% | x
CCOC(=O)c1c(N)sc2c1C1CCN2CC1 | 13 | -10% | x
O=C(CCCc1cccs1)Nc1nc(-c2ccc(F)cc2)cs1 | 19 | -3% | -7%
COc1ccc(-c2nn(-c3ccccc3)cc2/C=C(\C#N)S(=O)(=O)c2ccccc2)cc1OC | 42 | 8.9µM* | -22%
COc1ccc(/C(N)=N/OC(=O)c2ccco2)cc1 | x | 0% | x
O=C(c1cnn(C(=O)c2ccccc2)c1)c1ccccc1O | u | 2.2µM* | -18%
CCc1nc2c(sc3nc4c(cc32)COC(C)(C)C4)c(=O)n1CCN(CC)CC | x | 10µM* | x
O=C(N/N=C/c1coc2ccccc2c1=O)c1ccccc1Br | -21 | 4.5µM* | -29%
CCOC(=O)c1cccc(NC(=O)CSc2nc3ccccc3c(=O)n2CCOC)c1 | u | 8% | -12%
SMILES | PNC assembly inh | ALDH1A1 inh | HPGD block
CC(O)C1CCC2C3CC[C@H]4CC(O)CCC4(C)C3CC3(OCCO3)C12C (stereo partly specified) | 23 | u | -4%
CCOC(=O)c1sc(N)c(C(=O)Nc2ccccc2OC)c1C | x | 4.5µM* | x
O=C(NCCSc1c(-c2ccccc2)[nH]c2ccccc12)c1cc2ccccc2oc1=O | -86* | 8% | -15%
COC(=O)Cc1cc(=O)n(-c2nc3ccccc3[nH]2)[nH]1 | -100* | 4% | -5%
CCNC(=S)N/N=C/c1sccc1C | x | -1% | x
O=C(Cn1ccc([N+](=O)[O-])n1)NCc1cccnc1 | x | 8% | x
COc1ccc(NC(=S)Nc2ccc(C)c(S(=O)(=O)N3CCCCC3)c2)cc1 | u | u | -10%
O=C(CNC(=S)N(Cc1ccccc1F)C1CCCCC1)NC1CC1 | 9 | 13µM* | -6%
CCN(CC)S(=O)(=O)c1ccc(OC)c(-n2cnnn2)c1 | x | 7.9µM* | x
CC(=O)Nc1ccc(S(=O)(=O)Oc2ccc3c(c2)C(C)=CC(C)(C)N3)cc1 | -109* | -9% | -28%
COC(=O)c1ccc(NS(=O)(=O)c2cccc3cccnc23)cc1 | -28 | 17% | -7%
CC(O)C#C[Si](C)(C)c1ccccc1 (stereo unspecified) | x | 3% | -4%
CC1CCC2(CC1)NC(=O)N(CC(=O)NC(=O)NC1CCCC1)C2=O (stereo unspecified) | u | 0% | -9%
O=C(c1ccc(-c2ccc([N+](=O)[O-])cc2)o1)N1CCCCC1 | u | 11µM* | 7.1µM*
Cc1ccc(-c2nnc(Nc3ccccc3)c3ccccc23)cc1S(=O)(=O)NCC1CCCO1 (stereo unspecified) | 60 | -4% | -18%
COCCN1C(=O)c2cc(C(=O)Nc3ccc(OC)c(OC)c3)ccc2C1Nc1ccc(OC)c(OC)c1 (stereo unspecified) | x | -7% | x
COc1ccc(-c2csc(CCn3nc(C)cc3C)n2)cc1OC | x | 6% | x
O=C(O)/C=C(/C(=O)O)[C@]12CCN3CC4=CCO[C@@H]5CC(=O)N[C@@H]1C5[C@H]4C[C@H]32 (stereo partly specified) | x | -2%[13.5 µM] | -5%
Cc1ccc(S(=O)(=O)N[C@H]2COC(=O)C/C=C\[C@@H](C)[C@H](NS(=O)(=O)c3ccc(C)cc3)COC(=O)C/C=C\[C@H]2C)cc1 | x | 15%[13.5 µM] | x
CSc1nc(C)c(Cl)c(C)c1C#N | u | 14% | -2%
CCc1cc(=O)oc2cc(OC(C)C(=O)O)c(Cl)cc12 (stereo unspecified) | 20 | u | -7%
C=CCOC(=O)Nc1c(C(=O)OC)[nH]c2ccc(Cl)cc12 | -11 | u | u
O=C(CSc1nnc(Cc2ccccc2)o1)c1cc(F)ccc1F | x | 0% | x
O=C1C(c2c(O)[nH]c3ccccc23)=Nc2ccccc21 | x | 16% | x
O=S(=O)(c1ccccc1Cl)N1CCC(O)(c2ccc3c(c2)OCO3)CC1 | 29 | -9% | -1%
SMILES | PNC assembly inh | ALDH1A1 inh | HPGD block
COC(=O)c1cc(Br)c(=O)n(Cc2ccc(OC)c(OC)c2)c1 | -1 | 15% | -10%
COC(=O)c1cc(NC(=O)C2CC(=O)NC(=NCc3ccc(OC)cc3)S2)cc(C(=O)OC)c1 (stereo unspecified) | x | 5% | x
COCCOC(=O)C1=C(C)NC(C)=C(C(=O)OC(C)C)[C@H]1c1cccc([N+](=O)[O-])c1 | x | 5%[20.9 µM] | -11%
COc1ccc(CCNc2cc(N3CCN(C(=O)c4ccccc4F)CC3)ccc2[N+](=O)[O-])cc1OC | 46 | 2.5µM* | -23%
CN(C)CC(=O)N1c2ccccc2CCc2ccc(NC(=O)c3ccc(N)cc3)cc21 | -85* | u | -13%
O=C1c2ccccc2NC(c2ccc([N+](=O)[O-])cc2)N1O (stereo unspecified) | x | 2% | x
c1ccc(-c2cnnc(N3CCCCC3)n2)cc1 | 7 | u | -10%
Cc1cc(N2C(=O)NC(=O)CC2C)c(C)cc1C(C)C (stereo unspecified) | u | -2% | -3%
COc1cccc(C(C(=O)NC(C)(C)C)N(CC(C)C)C(=O)CCC(=O)Nc2cc(C)on2)c1OC (stereo unspecified) | x | 9% | x
COc1cc2c(cc1NS(=O)(=O)N1CCCCC1)oc1ccccc12 | -27 | u | u
c1ccc2c(CSCc3cccc4ccccc34)cccc2c1 | x | 7%[13.5 µM] | -6%
O=C(Nc1c(C(=O)O)[nH]c2ccccc12)NC1CCCCC1 | -100* | u | u
CC(CCc1ccccc1)NC(=O)CCCCCNc1nc(=S)[nH]c2ccccc12 (stereo unspecified) | x | 13% | x
Brc1cccc2sc(N3CCN(c4ccccc4)CC3)nc12 | x | -10% | x
CN(C)S(=O)(=O)c1ccc(NC(=O)c2cccnc2)cc1 | 50 | -2% | -4%
COCCCNCCCOc1ccc(C(C)(C)c2ccccc2)cc1 | -107* | u | -2%
